# Bioassay records: PubChem BioAssay, several laboratories
# Hits are enriched below; roughly 4.8% of the tested compounds scored in any of these assays.
# APP 5UTR inh = inhibitors of APP translation via 5'UTR reporter, primary screen, APP 5'UTR luciferase, SH-SY5Y cells. SH-SY5Y APP 5'UTR-luciferase reporter, luminescence. inhibition, % at 2 µM. hit rate 0.82% among 190,000. AID 1285, 2008;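 active = inhibition above a set limit, derived from the sample mean plus 3 SD, cut at about 45% in these data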
# Hsp70 activator = Hsp70 transcriptional activators, primary screen, cell-based, HeLa, Hsp70 promoter luciferase, luminescence, 10 µM; HeLa Hsp70 promoter luciferase reporter; scaled: vehicle 0, proteasome-inhibitor control 100%; activation, % at 10 µM; hit rate 0.04% among 200,000;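 active = activation above the mean across all tested compounds plus 3 SD, cutoff set per campaign, cut at about 5.5% in these data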;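 also: 100% = MG132 at 30 µM as the positive control and 0% = DMSO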
# APP 5'UTR act = activators of APP 5'UTR luciferase reporter, primary screen, SH-SY5Y cells; hit rate 1% among 190,000; AID 1276, 2008; activation, % at 2 µM; SH-SY5Y APP 5'UTR luciferase reporter, luminescence; zero percent = DMSO vehicle wells;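 active = activation above a set limit, based on mean plus 3 SD of controls, cut at about 140% in these data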
# STAT1 act = STAT1 signaling activators, primary screen, cell-based, HTS, luciferase reporter | NIH 3T3 STAT1-luciferase reporter, IFN-gamma, luminescence; 100% = IFN-gamma alone, no compound | activation (% of control), % at 5.5 µM | hit rate 2.6% among 200,000;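 active = activation above the screen-wide mean activation plus 3 SD, cut at about 130% in these data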;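 also: raw ratio to IFN-gamma control signal so 100% means no change and 0% no light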
# Wee1 degr inh = Wee1 degradation inhibitors, primary screen, cell-based, HeLa, Wee1K328M-luciferase, luminescence | Wee1-like protein kinase (Homo sapiens), P30291 | HeLa Luc-Wee1K328M stability; 100% = proteasome inhibitor MG132 effect | reporter increase, % at 5 µM | hit rate 1.2% among 220,000;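 active = activation above the mean of all tested compounds plus 3 SD, set per screening run, cut at about 8.8% in these data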;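 also: cells exposed to compound for 20 h before luminescence read; 0% = DMSO alone and 100% = MG132 at 30 µM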
# Target sequence (P30291 whole entry K328M): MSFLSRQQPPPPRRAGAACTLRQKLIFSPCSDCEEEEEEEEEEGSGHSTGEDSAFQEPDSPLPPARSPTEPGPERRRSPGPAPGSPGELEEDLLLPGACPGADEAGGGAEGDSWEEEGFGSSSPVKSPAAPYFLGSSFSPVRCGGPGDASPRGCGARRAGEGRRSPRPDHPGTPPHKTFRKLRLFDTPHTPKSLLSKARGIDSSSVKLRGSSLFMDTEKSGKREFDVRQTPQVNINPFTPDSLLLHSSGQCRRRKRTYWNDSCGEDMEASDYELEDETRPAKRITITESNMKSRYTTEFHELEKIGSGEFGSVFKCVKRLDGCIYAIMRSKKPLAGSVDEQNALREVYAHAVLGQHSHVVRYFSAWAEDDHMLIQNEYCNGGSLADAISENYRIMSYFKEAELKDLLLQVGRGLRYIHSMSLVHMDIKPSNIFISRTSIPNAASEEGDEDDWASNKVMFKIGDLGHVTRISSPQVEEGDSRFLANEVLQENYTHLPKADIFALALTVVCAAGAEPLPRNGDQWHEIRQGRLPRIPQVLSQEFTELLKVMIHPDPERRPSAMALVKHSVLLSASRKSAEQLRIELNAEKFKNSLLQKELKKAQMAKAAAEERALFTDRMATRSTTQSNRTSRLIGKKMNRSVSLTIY
# NF-kB expr up = activators of NF-kB expression in neurons, primary screen, cell-based, HTS | fold change at 12.5 µM | human neuronal cells, NF-kB reporter expression; stronger effect = higher value | hit rate 1.6% among 190,000 | AID 1239, 2008; in the data active = fold change above about 3.3
# Starred values were filed as active, the others as inactive; . = no result shown.
SMILES,APP 5UTR inh,Hsp70 activator,APP 5'UTR act,STAT1 act,Wee1 degr inh,NF-kB expr up
Fc1ccccc1NC(=S)NCc1ccc2c(c1)OCO2,0,1,0,99,1,0.98
COc1cc(C2C(C#N)=C(N)N(c3ccc(F)cc3)C3=C2S(=O)(=O)CC3)ccc1O (configuration not stated),-10,0,10,104,9.6*,1.1
COc1cccc(OC)c1C(=O)Nc1ccc2c(c1)OCCO2,-20,0,21,100,2,0.99
CC(C)c1cc(C(=O)Nc2cc(Br)ccc2O)no1,-38,0,38,102,7,7.5*
CSc1ccccc1NC(=O)c1cc(C(C)C)on1,-41,0,41,128,-3,1.5
CSc1cccc(NC(=O)c2cnccn2)c1,-3,0,3,106,3,1.5
N/C(=N\OC(=O)c1ccccc1)c1ccncc1,-38,0,38,115,6,1.1
CCSc1nnc(Nc2ccc(C)cc2)s1,-70,0,70,143*,4,3.4*
CN(C)S(=O)(=O)Oc1ccc(C(=O)Nc2cccc(Cl)c2)cc1,-123,0,123,143*,0,2.3
CCOC(=O)c1[nH]c(C)c(C(=O)Nc2cc(Cl)ccc2C)c1C,95*,0,-95,102,4,1.1
CCCC1=Nc2cc(C(=O)NCCCOCC)ccc2Sc2ccccc21,97*,0,-97,118,1,3
O=C(NCCc1ccccc1)c1ccc(Cl)c([N+](=O)[O-])c1,-37,0,37,115,9.4*,2.3
Cc1ccc(-n2ncc(Br)c(Br)c2=O)cc1,94*,5,-95,114,2,0.15
O=C(Nc1sccc1C(=O)N1CCOCC1)c1cccnc1,-18,0,19,104,-2,1.1
CC1CC(C)CN(C(=O)CCNS(=O)(=O)c2cccs2)C1 (configuration not stated),-8,-1,8,94,-2,1.2
COc1cccc(NC2SC(=O)N(c3ccccc3)C2=O)c1 (configuration not stated),-14,0,14,117,-2,4.1*
O=C(Nc1ccc(Cl)cn1)Nc1ccccc1Cl,-28,0,28,108,1,1.4
COc1cccc(CN(C(=O)c2ccco2)C(C(=O)NC2CCCC2)c2cccnc2)c1 (configuration not stated),-11,0,11,95,-2,0.85
COCCN1C(=O)c2oc3cc(C)c(C)cc3c(=O)c2C1c1ccc(O)cc1 (configuration not stated),8,0,-8,106,9.1*,.
O=C(Nc1ccc(N2CCN(C(=O)c3ccccc3)CC2)cc1)c1cc2ccccc2o1,20,0,-20,100,0,0.74
COc1ccc(NC(=O)C2=Cc3ccccc3OC2)cc1,-157,0,157*,81,4,9.5*
Cc1ccc(C(=O)/C=C/Nc2ccccc2C(N)=O)cc1,-174,0,174*,110,-1,6.7*
COc1cccc(-c2cc(C(=O)N3CCCCCC3)no2)c1,-151,0,151*,122,1,7.2*
Oc1ccccc1CNc1cnc2ccccc2c1,-71,0,71,103,8,3.6*
O=C(NC1CCCCCC1)c1c(O)c2ccccc2[nH]c1=O,-8,0,8,141*,-4,2.5
SMILES,APP 5UTR inh,Hsp70 activator,APP 5'UTR act,STAT1 act,Wee1 degr inh,NF-kB expr up
CCCC(=O)Nc1cccc(-c2nc3ccccc3c(=O)o2)c1,2,0,-2,64,2,3.9*
COc1ccc(/C=N/NC(=O)c2ccc(Cn3cc([N+](=O)[O-])cn3)o2)c(OC)c1C,-8,0,8,97,-1,1.3
CCCn1c(SCC(=O)Nc2cccc(NC(C)=O)c2)nnc1C(C)C,5,0,-5,108,1,1.3
COc1ccc(/C=C2/C(=O)OCc3cc(OC)c(OC)cc32)cc1,82*,0,-82,97,1,1.2
O=C(Nc1nnc(-c2ccccc2F)s1)C1CCCO1 (configuration not stated),-91,0,91,141*,4,2.9
CCC(=O)N1CCN(c2nc3ccccc3s2)CC1,-51,0,51,129*,2,1.8
N#CC1=C2SCN(Cc3ccco3)CN2C(=O)CC1c1ccc(Cl)cc1 (configuration not stated),-5,0,5,98,-2,1.1
CCNC(=O)COC(=O)CCC(=O)c1ccc(F)cc1,.,.,.,.,-4,.
O=C(c1ccc(C(=O)N2CCCc3ccccc32)s1)N1CCCc2ccccc21,-8,0,8,104,2,0.66
Cc1ccc(-n2c(=O)c3sccc3n(CC(=O)NCc3ccco3)c2=O)cc1,14,0,-15,100,-3,1.1
CCC1(N(C(C)=O)c2ccc(OC)cc2)C(=O)c2ccccc2C1=O,14,0,-15,94,-2,0.66
O=C(NCCc1cn2ccsc2n1)c1cccs1,3,0,-3,104,1,1.4
Cc1nccc2oc(=O)c(NC(=O)c3ccc(Cl)cc3)cc12,22,0,-21,104,3,2.1
Cc1cc(C)c2c(N)c(C(=O)c3ccccc3)sc2n1,.,.,.,.,11*,.
COc1ccc(/C=C(/C(=O)c2cccs2)N2C=CC=CC2=C(C#N)C#N)cc1,82*,0,-82,103,-3,0.57
COc1ccc(-n2c(C)nc3cc(C(=O)NCc4ccco4)ccc32)cc1,-7,0,7,104,-1,1.1
NNC(=O)COc1ccc(F)cc1,2,0,-2,96,1,0.96
N#CC1=C(N)Oc2n[nH]c(-c3cccnc3)c2C1c1cc(F)ccc1F (configuration not stated),-2,0,1,95,2,0.95
CC(=O)Cn1cnc2sc(-c3ccccc3)cc2c1=O,-86,0,86,145*,0,3.7*
Cc1nn(-c2ccccc2)c(N)c1N=Nc1cccnc1,-51,0,51,133*,3,2.3
COc1ccc(C2=NN(C(=O)CSc3ncccn3)C(c3ccc(OC)cc3)C2)cc1 (configuration not stated),-5,0,5,101,0,0.69
Cc1cccc(-c2cc3c(N=O)c4ccccc4c-3n[nH]2)c1,-142,0,142*,106,6,3.8*
CCN(CC)C(=O)CSc1nc2ccccc2c(=O)n1CCC(=O)N1CCN(c2ccccc2)CC1,1,0,-1,100,1,0.78
CC1=C(C(=O)OCc2ccc3c(c2)OCO3)C(c2ccc(Cl)cc2)NC(=O)N1 (configuration not stated),78*,0,-78,76,3,0.54
Cn1c(O)c(N=NC(=O)c2ccccc2O)c2ccccc21,-216,0,216*,130*,7,3.1
Cc1ccc(S(=O)(=O)NCc2ccncc2)cc1,11,0,-11,79,-3,0.94
